The molecules below were run on HCI11 (cells of an ER-positive luminal breast cancer xenograft) (assay: cell viability (% of vehicle); higher = less cytotoxic). Conditions: 10 µM; 72 h.
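Further: PDX cells carrying CMV promoter-driven luciferase, viability read as total photon flux per second by IVIS imaging following D-luciferin, vehicle control 0.1% DMSO.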

Question: For C=CC[C@@H]1/C=C(\C)C[C@H](C)C[C@H](OC)[C@H]2O[C@@](O)(C(=O)C(=O)N3CCCC[C@H]3C(=O)O[C@H](/C(C)=C/[C@@H]3CC[C@@H](O)[C@H](OC)C3)[C@H](C)[C@@H](O)CC1=O)[C@H](C)C[C@@H]2OC [Tacrolimus (FK506)], which cell viability is on record?
Answer: Its cell viability is 85.4.

Question: With O=C1CCC(N2C(=O)c3ccccc3C2=O)C(=O)N1 (configuration not stated) [Thalidomide] as the molecule, how does the cell viability read?
Answer: Its cell viability is 103.

Question: COc1cc2nc(N3CCN(C(=O)c4ccco4)CC3)nc(N)c2cc1OC.Cl [Prazosin HCl] was tested. Which cell viability did it give?
Answer: Its cell viability is 131.

Question: For Oc1ccc(OC2CCCCO2)cc1 (configuration not stated) [Deoxyarbutin], which cell viability is on record?
Answer: Its cell viability is 112.

Question: With COc1ccccc1N1CCN(CCCNc2cc(=O)n(C)c(=O)n2C)CC1.Cl [Urapidil HCl] as the molecule, how does the cell viability read?
Answer: Its cell viability is 80.2.

Question: Which cell viability does the source give for O=C(O)CCC(=O)O.O=C(OC1CN2CCC1CC2)N1CCc2ccccc2C1c1ccccc1 (configuration not stated) [Solifenacin succinate] here?
Answer: The cell viability was 86.9.

Question: For COc1ccc(O)cc1 [Mequinol], which cell viability is on record?
Answer: The cell viability was 70.4.

Question: With CCC(CO)NCCNC(CC)CO.Cl.Cl (configuration not stated) [Ethambutol HCl] as the molecule, how does the cell viability read?
Answer: Its cell viability is 103.

Question: How did the cell viability turn out when CC(NC(=O)C(O)C(C)C)C(=O)NC1C(=O)N(C)CCc2ccccc21 (configuration not stated) was run?
Answer: Its cell viability is 119.

Question: For CC12CCC3c4ccc(OC(=O)c5ccccc5)cc4CCC3C1CCC2O (configuration not stated) [Estradiol Benzoate], which cell viability is on record?
Answer: Its cell viability is 84.7.

Question: For CC(CN1CC(=O)NC(=O)C1)N1CC(=O)NC(=O)C1.Cl (configuration not stated) [Dexrazoxane HCl (ICRF-187, ADR-529)], which cell viability is on record?
Answer: The cell viability was 97.9.

Question: For CCC1OC(=O)C(C)C(OC2CC(C)(OC)C(O)C(C)O2)C(C)C(OC2OC(C)CC(N(C)C)C2O)C(C)(O)CC(C)C2NC(COCCOC)OC(C2C)C1(C)O (configuration not stated) [Dirithromycin], which cell viability is on record?
Answer: Its cell viability is 94.
